“And” between values parts separate entries of the source, which are not always exact repeats. Equal entries are not always repeated. Records with an inconclusive call do not appear. A call without a number means that no potency is given here. The source holds several records for some structures; these can differ, active in one and inactive in another. The source made the active and inactive calls. Unless noted, the call rests on the fitted dose curve; in most records, active means well fitted curve in the direction sought with a large enough effect; inconclusive means small, poorly fitted or top-dose-only effect, or another doubt; inactive means no such curve, though single readings can be large; an effect the other way counts as inactive or inconclusive.
Columns and labels:
[1] = qHTS for Inhibitors of Plasmodium falciparum (DD2) proliferation (AID 504314);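 on activity, negative = inhibition: parasite DNA measured by SYBR Green fluorescence after red cell lysis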
Method in brief: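 Erythrocytes infected with P. falciparum Dd2 (0.3% parasitemia, 2.5% hematocrit) exposed to compound 72 h at 37C, 5% CO2. Parasite DNA quantified by SYBR Green fluorescence after saponin/Triton lysis overnight; normalized to 0.29 uM artemisinin and DMSO.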

[2] = qHTS for Inhibitors of Plasmodium falciparum (GB4) proliferation (AID 504315); further: nearly all actives have a fitted effect of over 50% in size
Method in brief: (§1)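 Erythrocytes infected with P. falciparum line (0.3% parasitemia, 2.5% hematocrit final) incubated with compounds 72 h at 37 °C, 5% CO2; SYBR Green lysis buffer added, fluorescence read next day. Normalized to 0.29 uM artemisinin and DMSO.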

[3] = qHTS for Inhibitors of Plasmodium falciparum (7G8) proliferation (AID 504316); further: nearly all actives have a fitted effect of over 65% in size
Method in brief: as §1

[4] = qHTS for Inhibitors of Plasmodium falciparum (HB3) proliferation (AID 504318); further: nearly all actives have a fitted effect of over 60% in size
Method in brief: as §1

[5] = qHTS for Inhibitors of Plasmodium falciparum (CP250) proliferation (AID 504320)
Method in brief: as §1

[6] = molecular target: Atrial natriuretic peptide receptor 1 (Homo sapiens) (UniProt P16066); assay: Natriuretic polypeptide receptor (hNpr1) antagonism - Pilot CMLD screen (AID 1347052; calls by dose curve;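 further: cGMP level read as GloSensor luciferase luminescence after agonist stimulation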)
Chain of Atrial natriuretic peptide receptor 1 (Homo sapiens) (P16066 whole entry, looked up): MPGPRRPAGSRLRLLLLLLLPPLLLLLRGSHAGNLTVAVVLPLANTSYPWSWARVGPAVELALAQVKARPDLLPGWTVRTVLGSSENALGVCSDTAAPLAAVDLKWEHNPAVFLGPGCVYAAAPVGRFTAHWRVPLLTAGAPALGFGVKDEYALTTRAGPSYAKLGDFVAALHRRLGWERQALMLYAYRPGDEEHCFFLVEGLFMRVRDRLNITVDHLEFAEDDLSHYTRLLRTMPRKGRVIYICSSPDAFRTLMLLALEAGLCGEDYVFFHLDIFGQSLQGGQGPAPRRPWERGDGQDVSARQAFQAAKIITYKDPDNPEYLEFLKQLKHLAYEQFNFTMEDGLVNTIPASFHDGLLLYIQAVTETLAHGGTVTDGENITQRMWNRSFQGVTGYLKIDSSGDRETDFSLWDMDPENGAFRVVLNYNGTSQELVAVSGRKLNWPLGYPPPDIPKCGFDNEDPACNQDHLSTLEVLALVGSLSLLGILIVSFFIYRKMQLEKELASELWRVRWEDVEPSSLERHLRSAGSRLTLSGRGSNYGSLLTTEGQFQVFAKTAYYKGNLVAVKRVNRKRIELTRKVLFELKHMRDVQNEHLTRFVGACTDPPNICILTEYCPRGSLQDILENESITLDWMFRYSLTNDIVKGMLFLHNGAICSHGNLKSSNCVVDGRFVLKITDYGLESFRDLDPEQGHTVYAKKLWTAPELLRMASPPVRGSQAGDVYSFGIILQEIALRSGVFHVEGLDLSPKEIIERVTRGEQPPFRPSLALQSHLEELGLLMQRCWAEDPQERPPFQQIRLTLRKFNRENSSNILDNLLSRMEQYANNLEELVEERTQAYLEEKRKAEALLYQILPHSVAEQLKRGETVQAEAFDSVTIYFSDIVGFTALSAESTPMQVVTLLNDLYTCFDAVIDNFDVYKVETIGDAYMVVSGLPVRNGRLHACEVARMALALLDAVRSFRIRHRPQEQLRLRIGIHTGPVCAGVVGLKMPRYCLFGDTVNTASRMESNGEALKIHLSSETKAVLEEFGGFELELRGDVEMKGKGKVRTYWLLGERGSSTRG
Potency means the concentration at half of the fitted maximal effect.

| SMILES | Potency [1] | Potency [2] | Potency [3] | Potency [4] | Potency [5] | Potency [6] | activity, negative = inhibition [1] |
| --- | --- | --- | --- | --- | --- | --- | --- |
| COC(=O)C1=C(C)N(Cc2ccccc2)C(=O)NC1c1cccc(F)c1 (configuration not stated) | inactive | inactive | inactive | inactive | inactive | inactive |  |
| COC(=O)c1cc(C(=O)OC)n2ccc3cc(OC)c(OC)cc3c12 | inactive | inactive | inactive | inactive | inactive | 531 nM (active) |  |
| COc1cc(O)c(C(=O)C=Cc2ccc3c(c2)OCO3)c(OC)c1 | inactive | inactive | inactive | inactive | inactive | inactive |  |
| CCCCCCCC#Cc1ccccc1C=NS(=O)c1ccc(C)cc1 (configuration not stated) | inactive | inactive | inactive | inactive | inactive | inactive |  |
| C=C(CO[C@@H]1C=C[C@@H](c2ccccc2)O[C@@H]1CO)c1ccccc1 | inactive | inactive | inactive | inactive | inactive | inactive |  |
| COc1cc(OC)c2c(c1)OC1Cc3cc(OC)c(OC)cc3C2O1 (configuration not stated) |  | inactive | inactive | inactive | inactive | inactive | -3.4% [at 1.12 µM] (inactive) |
| CCC(C)CN1C(=O)NC(c2ccccc2)C(C(=O)OC)=C1C (configuration not stated) | inactive | inactive | inactive | inactive | inactive | inactive |  |
| COC(=O)N[C@H](C(C(=O)OC)=C(C)NCc1ccccc1)c1ccco1 | inactive | inactive | inactive | inactive | inactive | inactive |  |
| C=C(CCN1C=C(C(C)=O)C(c2ccccc2)NC1=O)c1ccc(OC)cc1 (configuration not stated) | inactive | inactive | inactive | inactive | inactive | inactive |  |
| C#CC1(O)C(OC)=CC2C(=O)C1C(c1ccccc1)C2C (configuration not stated) | inactive | inactive | inactive | inactive | inactive | inactive |  |
| C[C@@H]1C[C@H]2CC(=O)N3[C@H](CC(=O)N2[C@H]1c1ccccc1)C[C@@H](C)[C@@H]3c1ccccc1 | inactive | inactive | inactive | inactive | inactive | inactive |  |
| C=CC1=C2C=C(C3CC3)N(Cc3ccccc3)C=C2C(=O)C(C)(OC(=O)c2ccco2)C1=O (configuration not stated) | inactive | inactive | inactive | inactive | inactive | inactive |  |
| N#CCCn1cnc2c1NC=NC2Cl (configuration not stated) | inactive | inactive | inactive | inactive | inactive | inactive |  |
| O=C1[C@H]2[C@@H]3[C@@H](O)[C@H](O)CC(=NOCc4ccccc4)[C@@H]3CC[C@H]2C(=O)N1C[C@@H]1CCCO1 | inactive | inactive | inactive | inactive | inactive | inactive |  |
| C=CCCN1C(=O)NC(c2ccccc2)C(C(=O)OC)=C1C (configuration not stated) | inactive | inactive | inactive | inactive | inactive | inactive |  |
| CC1(OC(=O)C2CCCC2)C(=O)C=C2C=C(C3CC3)OC=C2C1=O (configuration not stated) | inactive | inactive | inactive | inactive | inactive | inactive |  |
| CC(=O)OC[C@H]1O[C@@H](ON=C[C@@H](C)[C@H](OCc2ccccc2)C(C)C)[C@@H](OC(C)=O)[C@@H](OC(C)=O)[C@@H]1OC(C)=O | inactive | inactive | inactive | inactive | inactive | inactive |  |
| CCN1C(=NCc2ccccc2)N[C@@H](CCc2ccccc2)[C@H](C(=O)OC)[C@H]1C | inactive | inactive | inactive | inactive | inactive | inactive |  |
| COC(=O)NC(c1ccc2c(c1)OCO2)C(C(=O)OC)C(=O)OC (configuration not stated) | inactive | inactive | inactive | inactive | inactive | inactive |  |
| CC(C)OC(=O)[C@H]1O[C@H](CCCCOCc2ccccc2)[C@@H](C)[C@H]2O[C@H]21 | inactive | inactive | inactive | inactive | inactive | inactive |  |
| COC(=O)CCCC1=CC2=CC(=O)C(C)(OC(=O)c3cccs3)C(=O)C2=CN1Cc1ccco1 (configuration not stated) | inactive | inactive | inactive | inactive | inactive | inactive |  |
| COC(=O)NC(CCc1ccccc1)C(C(=O)OC)C(=O)OC (configuration not stated) | inactive | inactive | inactive | inactive | inactive | inactive |  |
| COc1cccc([C@@H]2Oc3ccc(Br)cc3C[C@@H]2OC(=O)N[S+](=O)([O-])c2ccc(C)cc2)c1 | inactive | inactive | inactive | inactive | inactive | inactive |  |
| C[C@@H](ON=C1[C@H]2CCn3c(=O)n(-c4ccccc4)c(=O)n3[C@@H]2[C@H](O)[C@@H]2O[C@H]12)c1cn([C@H](CO)Cc2ccccc2)nn1 | inactive | inactive | inactive | inactive | inactive | inactive |  |
| CC[C@H](C)[C@@H](NC(=O)O[C@H]1C(=O)c2cc(OC)ccc2O[C@@H]1c1ccc(OC)c(Br)c1)C(=O)OC | inactive | inactive | inactive | inactive | inactive | inactive |  |
| CCCC=CC1C(=O)[C@@H]2O[C@H]2C2(OCC(CC)(CC)CO2)C1CO (some centres not stated) | inactive | inactive | inactive | inactive | inactive | inactive |  |

| SMILES | Potency [1] | Potency [2] | Potency [3] | Potency [4] | Potency [5] | Potency [6] | activity, negative = inhibition [1] |
| --- | --- | --- | --- | --- | --- | --- | --- |
| COc1ccc(COC(=O)NN=C2C[C@@H](O)[C@@H](O)[C@@H]3[C@H]4C(=O)N(C5CCCCC5)C(=O)[C@@H]4CC[C@H]23)cc1 | inactive | inactive | inactive | inactive | inactive | inactive |  |
| COC(=O)CCCC1=CC2=CC(=O)C(C)(OC(=O)c3cccs3)C(=O)C2=CN1C1CCCC1 (configuration not stated) |  | inactive | inactive | inactive | inactive | inactive | -0.45% [at 1.12 µM] (inactive) |
| C[C@@H]1C=CCCO[C@]12C(=O)N(Cc1ccc(Br)cc1)c1cccc(Br)c12 | inactive | inactive | inactive | inactive | inactive | inactive |  |
| C=CCN1C=C2C(=O)C(C)(OC(=O)c3ccc(OC)cc3)C(=O)C(c3ccco3)=C2C=C1CCCC (configuration not stated) | inactive | inactive | inactive | inactive | inactive | inactive |  |
| Cc1cc2c(c(=O)n1Cc1ccccc1)[C@H]1O[C@](CCCCN3C(=O)c4ccccc4C3=O)(Cc3c1ccc1ccccc31)O2 | 1.69 µM (active) | 1.51 µM (active) | 1.51 µM (active) | 1.51 µM (active) | 1.69 µM (active) | inactive |  |
| C=CCN=C1N[C@@H](c2ccccc2)[C@H](C(=O)OC)[C@@H](C)N1CC | inactive | inactive | inactive | inactive | inactive | inactive |  |
| COc1ccc([C@]23Cc4cc(C#N)ccc4[C@H](O2)c2c(c4ccc(OC)cc4oc2=O)O3)cc1 | inactive | inactive | 1.69 µM (active) and inactive | inactive | inactive | inactive |  |
| C=CCOC(=O)N[C@H](C(C(=O)OC)=C(C)NCc1ccccc1)c1cccc(C(F)(F)F)c1 | inactive | inactive | inactive | inactive | inactive | inactive and 1.33 µM (active) |  |
| O=C1CCC=C1C(O)c1ccc2c(c1)OCO2 (configuration not stated) | inactive | inactive | inactive | inactive | inactive | inactive |  |
| C#CCCCON=C1C[C@@H](O)[C@H](O)[C@H]2[C@@H]3C(=O)N(c4ccc(F)cc4F)C(=O)[C@@H]3CC[C@H]12 | inactive | inactive | inactive | inactive | inactive | inactive |  |
| C=CCOC(=O)C1=C(C)N(CC)C(=O)NC1c1ccccc1 (configuration not stated) | inactive | inactive | inactive | inactive | inactive | inactive |  |
| COCC(=O)N1CCc2nc(-c3ccccc3)c3c(c2C1)CO[C@@H](C)C3 | inactive | inactive | inactive | inactive | inactive | inactive |  |
| CCOC(=O)CN1C(=O)N[C@@H](c2ccccc2)[C@H](C(C)=O)[C@H]1C | inactive | inactive | inactive | inactive | inactive | inactive |  |
| COC(=O)C1=C(C(=O)OC)[C@@H]2N(C)c3ccc(OC)cc3[C@@]23C[C@@H](C(=O)OC)N(C(=O)c2ccco2)C3=N1 |  | inactive | inactive | inactive | inactive | inactive | -1.01% [at 1.12 µM] (inactive) |
| COC(=O)CC1=CO[C@@H](O)[C@@H]2C(CO)=CC[C@@H]12 | inactive | inactive | inactive | inactive | inactive | inactive |  |
| COc1ccc(C2=CC3=C(Br)C(=O)C(C)(OC(=O)c4ccc(Cl)nc4)C(=O)C3=CO2)cc1 (configuration not stated) | inactive | inactive | inactive | inactive | inactive | inactive |  |
| COCCN1C(=O)C2=C(C1=O)C1N(C)c3ccccc3[C@@]13C[C@@H](CO)N(C(=O)CCC(=O)OC)C3=N2 (some centres not stated) | inactive | inactive | inactive | inactive | inactive | inactive |  |
| CCCCc1nc2c(c3c1C[C@H](C)OC3)CN(C(=O)Cc1cccs1)CC2 | inactive | inactive | inactive | inactive | inactive | inactive |  |
| COC1=CC2C(=O)C(C1=O)C1c3ccccc3CC21 (configuration not stated) | inactive | inactive | inactive | inactive | inactive | inactive |  |
| COC(=O)C1C[C@@]23C(=NN=C(SC)C2N(C)c2ccc(OC)cc23)N1C(C)=O (some centres not stated) | inactive | inactive | inactive | inactive | inactive | inactive |  |
| C=CCN1C(=O)[C@@]2(CC(C)=CC[C@@H](C)O2)c2ccccc21 | inactive | inactive | inactive | inactive | inactive | inactive |  |
| CCN1C(=O)[C@@H]2[C@H]3[C@H](O)[C@H](O)CC(=NOC[C@@H](O)COCc4ccco4)[C@@H]3CC[C@H]2C1=O | inactive | inactive | inactive | inactive | inactive | inactive |  |
| CCOC(=O)C1=CN(CCCc2cn(Cc3ccccc3)nn2)C(=O)NC1c1ccccc1 (configuration not stated) | inactive | inactive | inactive | inactive | inactive | inactive |  |
| COC(=O)CCCC1=CC2=CC(=O)C(C)(OC(=O)c3cccs3)C(=O)C2=CN1C1CC1 (configuration not stated) | inactive | inactive | inactive | inactive | inactive | inactive |  |
| CC(=CCO)CCO | inactive | inactive | inactive | inactive | inactive | inactive |  |
| COC(=O)CCCC1=CC2=CC(=O)C(C)(OC(=O)c3cccs3)C(=O)C2=CN1C1CCCCC1 (configuration not stated) | inactive | inactive | inactive | inactive | inactive | inactive |  |
